This note sets out measurements from PubChem BioAssay (NCI).

Among the test systems are NCI-H23 lung; NCI-H226 lung; NCI-H322M lung; HOP-62 NSCLC; NCI-H460 lung; HOP-92 NSCLC; NCI-H522 lung; A549/ATCC NSCLC; 786-0 renal; COLO 205 colon.
Assay in all cases: NCI-60 one-dose screen, 48 h (100 = growth as untreated, 0 = no growth, -100 = all killed)
Common to all, as to conditions: 10 µM unless noted

The structures appear in SMILES notation. The panel holds about 83,000 compounds, 20% with a hit somewhere; the sample as a whole holds those more often.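 Values shown are percent growth following 48 h exposure of cells in 96-well plates to a single concentration of compound; below 10 was considered active.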 Unmarked numbers belong to inactive results. Calls of active or inactive are those of the source.

Regarding `O=C(Nc1cccc(C(F)(F)F)c1)Nc1cccc(C(F)(F)F)c1`, the growth is 1.97% (active) in the experiment with NCI-H23 lung; -1.66% (active) with NCI-H226 lung; 16.7% with NCI-H322M lung; -1.14% (active) with HOP-62 NSCLC; 5.08% (active) with NCI-H460 lung; -16.2% (active) in the experiment on HOP-92 NSCLC. For the same compound, the growth in the experiment with NCI-H522 lung is -35% (active); in the experiment with A549/ATCC NSCLC, -1.94% (active); in the experiment with 786-0 renal, 8.34% (active); in the experiment on COLO 205 colon, -85.2% (active).
Take `N=C1CCC(=N)c2c1c(O)c1ccccc1c2O`: the growth in the experiment with NCI-H23 lung was 82.3%; in the experiment with NCI-H226 lung, 87.3%; in the experiment with NCI-H322M lung, 93.1%; in the experiment on HOP-62 NSCLC it was 103%; with NCI-H460 lung it was 173%; with HOP-92 NSCLC, 88.7%. The growth is 91.6% in the experiment on NCI-H522 lung, 95.2% in the experiment with A549/ATCC NSCLC, 113% in the experiment on 786-0 renal and 114% in the experiment on COLO 205 colon.
Turning to `CC(C)(C)OC(=O)Nc1ccc2c(c1)C(NC(=O)Nc1cccc(C#N)c1)CC(C)(C)O2` (stereo not given), the growth in the experiment with NCI-H23 lung is 41%; in the experiment on NCI-H226 lung, 48.4%; in the experiment with NCI-H322M lung, 73.6%; with HOP-62 NSCLC, 45.8%; in the experiment with NCI-H460 lung it was 25.9%; in the experiment on HOP-92 NSCLC, 39.1%. For the same compound, the growth in the experiment with NCI-H522 lung was 33.7%; with A549/ATCC NSCLC, 40%; in the experiment with 786-0 renal, 50.8%; in the experiment with COLO 205 colon, 53.7%.
`O=C1N=c2cc3c(cc2=C/C1=C/c1sc(=S)n(CCc2ccc(O)cc2)c1O)OCCO3`: the growth is 71.2% in the experiment on NCI-H23 lung; 93.5% in the experiment on NCI-H226 lung; 95.9% in the experiment with NCI-H322M lung; 97% with HOP-62 NSCLC; 83.8% in the experiment on NCI-H460 lung; 56.7% with HOP-92 NSCLC. Further, the growth in the experiment on NCI-H522 lung was 37.3%; with A549/ATCC NSCLC, 99.1%; with 786-0 renal, 80.5%; in the experiment with COLO 205 colon, 75.6%.
In the case of `COc1ccc(NC(=O)CSc2nnc(-c3cc(-c4ccccc4)nc4ccccc34)n2-c2ccccc2)cc1`, the growth is 92.1% in the experiment on NCI-H23 lung; 89.3% in the experiment on NCI-H226 lung; 94.6% with NCI-H322M lung; 101% with HOP-62 NSCLC; 102% in the experiment on NCI-H460 lung; 87.3% with HOP-92 NSCLC. For the same compound, the growth is 80.1% with NCI-H522 lung, 92.4% with A549/ATCC NSCLC, 97.3% in the experiment with 786-0 renal and 116% with COLO 205 colon.
As to `COc1ccc(S(=O)(=O)NCCNc2nccc(-c3c(-c4cccc(F)c4)nc4sccn34)n2)cc1`, the growth with NCI-H23 lung is 56.3%; in the experiment with NCI-H226 lung, 28.1%; in the experiment with NCI-H322M lung, 63%; in the experiment on HOP-62 NSCLC it was 73.4%; in the experiment on NCI-H460 lung it was 29%; in the experiment on HOP-92 NSCLC it was 71.8%. Besides, the growth in the experiment on NCI-H522 lung was 48.1%; in the experiment on A549/ATCC NSCLC, 22.5%; with 786-0 renal it was 43.1%; in the experiment with COLO 205 colon, 21.7%.
On to `N=C(N)c1ccc(-c2ccc(-c3cncc4ccccc34)s2)s1`, for which the growth with NCI-H23 lung is -53.2% (active); in the experiment with NCI-H226 lung, -50.6% (active); with NCI-H322M lung, -90.9% (active); in the experiment on HOP-62 NSCLC it was -84.8% (active); with NCI-H460 lung, -78.6% (active); in the experiment on HOP-92 NSCLC, -82.6% (active). In addition, the growth in the experiment on NCI-H522 lung was -69.6% (active); in the experiment on A549/ATCC NSCLC, -85.8% (active); in the experiment on 786-0 renal, -84.6% (active); with COLO 205 colon, -78.1% (active).
For the compound `COc1ccc(NC(=O)c2nc(-c3cc(OC)c(OC)c(OC)c3)n(-c3cccc4ccccc34)n2)cc1OC`, the growth with NCI-H23 lung was 45.4%; in the experiment with NCI-H226 lung it was 44.9%; with NCI-H322M lung, 44.8%; with HOP-62 NSCLC, 42.1%; with NCI-H460 lung it was 49.6%; in the experiment on HOP-92 NSCLC, 46.4%. The growth was 21.8% in the experiment with NCI-H522 lung, 50.6% in the experiment with A549/ATCC NSCLC, 31.8% with 786-0 renal and 37.1% with COLO 205 colon.
Take `CNC(=O)c1cc(Oc2ccc3nc(Nc4ccc(Cl)c(C(F)(F)F)c4)ccc3c2)ccn1`: the growth with NCI-H23 lung is 72.5%; in the experiment on NCI-H226 lung, 56.9%; with NCI-H322M lung, 89.2%; in the experiment with HOP-62 NSCLC, 85.1%; with NCI-H460 lung, 55.8%; with HOP-92 NSCLC, 59.2%. The growth in the experiment on NCI-H522 lung was 22.7%; in the experiment on A549/ATCC NSCLC it was 48.2%; in the experiment with 786-0 renal, 85%; in the experiment on COLO 205 colon it was 52.6%.
On to `O=C1/C(=C/c2ccc(F)cc2)C=C(c2ccccc2)N1CCc1ccccc1`, for which the growth was 70.8% in the experiment with NCI-H23 lung; 51.9% with NCI-H226 lung; 65.6% in the experiment with NCI-H322M lung; -3.68% (active) with HOP-62 NSCLC; 61.3% with NCI-H460 lung; 7.45% (active) with HOP-92 NSCLC. Besides, the growth was 42.9% in the experiment with NCI-H522 lung, 40.8% with A549/ATCC NSCLC, 27.6% with 786-0 renal and 71.9% in the experiment on COLO 205 colon.
As to `Cc1ccc(-n2c(-c3ccccc3)c(-c3ccccc3)c3c(SCC(=O)n4[nH]c(N)cc4=O)ncnc32)cc1`, the growth was 90.8% in the experiment with NCI-H23 lung; 88.8% with NCI-H226 lung; 101% with NCI-H322M lung; 87.6% in the experiment on HOP-62 NSCLC; 103% in the experiment with NCI-H460 lung; 74.7% in the experiment on HOP-92 NSCLC. The growth in the experiment on NCI-H522 lung was 79.6%; in the experiment on A549/ATCC NSCLC, 92.5%; in the experiment on 786-0 renal, 96.6%; in the experiment on COLO 205 colon, 94.4%.
Regarding `COc1cccc(Nc2nccc(Nc3ccc4[nH]ncc4c3)n2)c1`, the growth in the experiment with NCI-H23 lung was -29.1% (active); with NCI-H226 lung, -17.3% (active); in the experiment on NCI-H322M lung, 7.17% (active); in the experiment with HOP-62 NSCLC, -11.4% (active); with NCI-H460 lung it was -68.1% (active); in the experiment with HOP-92 NSCLC it was -11.2% (active). The growth in the experiment with NCI-H522 lung is -68.4% (active); in the experiment on A549/ATCC NSCLC it was -68.3% (active); in the experiment on 786-0 renal, -12.5% (active); with COLO 205 colon, -88.4% (active).
Regarding `COc1cc(C(=O)/C=C/c2c(-c3ccc(F)cc3)nc3sc(C)cn23)cc(OC)c1OC`, the growth in the experiment on NCI-H23 lung was 28.9%; in the experiment with NCI-H226 lung, 58.5%; with NCI-H322M lung, 52%; with HOP-62 NSCLC, 79%; in the experiment with NCI-H460 lung, 28.7%; with HOP-92 NSCLC, 23.4%. The growth is 93.4% in the experiment on NCI-H522 lung, 45.4% in the experiment on A549/ATCC NSCLC, 40.8% in the experiment on 786-0 renal and 52% in the experiment with COLO 205 colon.
